Test results reported in the supplement of paper PMC10849652.
The full data set covers some 7,900 targets. This sample favours those with a hit. About 0.6% of all pairs of compound and target were hits. Values without a mark were called inactive.

Columns and labels:
Assay in all cases: log2 fold change, soluble protein after heating vs DMSO (PISA); higher = thermal stabilisation; K562 cells, 10 uM, 30 min; active = over 0.2 and 3.5 SD of the protein, either way, in both replicates (recomputed)
[1] = compound: C#Cc1cccc(Nc2ncnc3cc(OCCOC)c(OCCOC)cc23)c1 [erlotinib]
How it was run: (§1)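 Thermal stability values are relative to control samples and come from duplicates. They are expressed as log2 fold changes. For measurement, K562 cells (2×10^6 cells/mL) received 10 μM compound for 30 min, and aliquots were heated for 3 min over 48°C-58°C, pooled, and extracted at 4°C in PBS with 0.5% NP-40. Soluble protein, the supernatant after 21,000xg for 90 min, was quantified by TMTpro 16plex LC-MS/MS with equalised channel sums.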

[2] = compound: C/C(=N\NC(=O)C1=CC(=CC=C1)S(=O)(=O)N2CCOCC2)/C3=C(C=CC(=C3)Cl)O
How it was run: as §1

[3] = compound: C1=CC(=C(C=C1Cl)C2=NC3=NC=CN=C3C(=N2)NC4=CC=NC=C4)F
How it was run: as §1

[4] = compound: C1=CC(=CC=C1C2=NC3=C(N2)C=C(C=C3)C(=O)N)OC4=CC=C(C=C4)Cl
How it was run: as §1

[5] = compound: C1=CC2=C(C=CC(=C2)/C=C\3/C(=O)NC(=NCC4=CC=CS4)S3)N=C1
How it was run: as §1

[6] = compound: C1=CC2=NC=CN=C2C=C1/C=C/3\C(=O)NC(=O)S3
How it was run: as §1

[7] = compound: C1=CC=C(C=C1)C2=NC(=C(N2)C3=CC=NC=C3)C4=CC(=C(C=C4)Cl)O
How it was run: as §1

[8] = compound: C1=CC=C2C(=C1)C3=NNC4=CC=CC(=C43)C2=O
How it was run: as §1

[9] = compound: C1CCN(C1)C(=O)NC2=CC=CC(=C2)NC3=NC=C(C(=N3)NCCC4=CN=CN4)Br
How it was run: as §1

[10] = compound: C1CN(CCC1(CC2=CC=C(C=C2)Cl)N)C3=NC=NC4=C3C=CN4
How it was run: as §1

Chain of UniProt Q86X27 (Q86X27 whole entry, looked up): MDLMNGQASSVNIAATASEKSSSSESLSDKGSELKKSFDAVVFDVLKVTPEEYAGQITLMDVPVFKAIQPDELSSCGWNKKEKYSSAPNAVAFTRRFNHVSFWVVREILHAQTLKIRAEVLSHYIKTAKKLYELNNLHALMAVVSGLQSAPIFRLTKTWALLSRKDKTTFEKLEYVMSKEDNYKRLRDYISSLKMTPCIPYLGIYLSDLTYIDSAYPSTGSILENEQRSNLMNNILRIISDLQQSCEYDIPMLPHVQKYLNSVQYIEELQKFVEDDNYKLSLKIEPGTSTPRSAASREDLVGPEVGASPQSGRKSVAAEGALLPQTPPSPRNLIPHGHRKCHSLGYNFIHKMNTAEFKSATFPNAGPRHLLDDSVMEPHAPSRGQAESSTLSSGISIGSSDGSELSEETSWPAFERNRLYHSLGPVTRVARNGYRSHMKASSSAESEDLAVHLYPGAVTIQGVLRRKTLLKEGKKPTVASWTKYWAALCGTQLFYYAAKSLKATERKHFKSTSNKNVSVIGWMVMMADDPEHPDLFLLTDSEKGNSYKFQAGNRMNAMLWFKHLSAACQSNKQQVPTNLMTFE
Chain of UniProt Q14151 (Q14151 whole entry, looked up): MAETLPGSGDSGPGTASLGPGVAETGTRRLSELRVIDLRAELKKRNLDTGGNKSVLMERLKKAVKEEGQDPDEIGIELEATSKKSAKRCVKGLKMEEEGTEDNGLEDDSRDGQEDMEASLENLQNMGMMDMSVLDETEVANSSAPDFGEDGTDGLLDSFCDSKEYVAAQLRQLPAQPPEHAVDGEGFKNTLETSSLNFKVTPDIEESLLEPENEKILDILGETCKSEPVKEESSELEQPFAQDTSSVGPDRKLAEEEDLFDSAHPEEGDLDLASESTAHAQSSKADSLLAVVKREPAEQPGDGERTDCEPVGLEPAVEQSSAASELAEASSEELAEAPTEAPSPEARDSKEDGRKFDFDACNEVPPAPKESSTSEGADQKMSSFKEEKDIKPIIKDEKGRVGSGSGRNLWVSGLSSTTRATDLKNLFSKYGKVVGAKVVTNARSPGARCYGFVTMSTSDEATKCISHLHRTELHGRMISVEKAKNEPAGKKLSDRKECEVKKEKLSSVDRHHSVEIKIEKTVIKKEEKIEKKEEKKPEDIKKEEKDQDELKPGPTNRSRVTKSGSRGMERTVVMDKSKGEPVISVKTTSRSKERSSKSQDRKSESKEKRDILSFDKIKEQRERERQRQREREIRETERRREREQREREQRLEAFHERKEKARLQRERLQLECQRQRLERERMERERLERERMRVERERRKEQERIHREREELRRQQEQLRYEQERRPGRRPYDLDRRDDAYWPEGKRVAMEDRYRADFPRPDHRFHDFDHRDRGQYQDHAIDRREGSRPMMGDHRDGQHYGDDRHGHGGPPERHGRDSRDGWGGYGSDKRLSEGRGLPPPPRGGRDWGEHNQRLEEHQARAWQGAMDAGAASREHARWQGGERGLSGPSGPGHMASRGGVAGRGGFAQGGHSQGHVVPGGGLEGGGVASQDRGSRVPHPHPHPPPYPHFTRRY
Chain of UniProt Q6NT16 (Q6NT16 whole entry, looked up): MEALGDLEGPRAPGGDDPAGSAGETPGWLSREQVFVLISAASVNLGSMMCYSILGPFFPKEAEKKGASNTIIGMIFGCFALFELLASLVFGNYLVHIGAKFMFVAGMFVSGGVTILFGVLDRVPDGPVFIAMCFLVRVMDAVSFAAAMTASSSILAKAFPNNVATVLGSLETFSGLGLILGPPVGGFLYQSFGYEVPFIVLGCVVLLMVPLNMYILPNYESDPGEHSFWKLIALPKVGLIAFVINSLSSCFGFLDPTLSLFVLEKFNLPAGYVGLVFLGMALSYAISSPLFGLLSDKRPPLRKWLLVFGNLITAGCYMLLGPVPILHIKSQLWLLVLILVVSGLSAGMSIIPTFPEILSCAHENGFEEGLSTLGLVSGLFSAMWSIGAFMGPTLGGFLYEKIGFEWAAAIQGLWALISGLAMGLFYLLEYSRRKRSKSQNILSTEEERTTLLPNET
Chain of UniProt Q9NTJ5 (Q9NTJ5 whole entry, looked up): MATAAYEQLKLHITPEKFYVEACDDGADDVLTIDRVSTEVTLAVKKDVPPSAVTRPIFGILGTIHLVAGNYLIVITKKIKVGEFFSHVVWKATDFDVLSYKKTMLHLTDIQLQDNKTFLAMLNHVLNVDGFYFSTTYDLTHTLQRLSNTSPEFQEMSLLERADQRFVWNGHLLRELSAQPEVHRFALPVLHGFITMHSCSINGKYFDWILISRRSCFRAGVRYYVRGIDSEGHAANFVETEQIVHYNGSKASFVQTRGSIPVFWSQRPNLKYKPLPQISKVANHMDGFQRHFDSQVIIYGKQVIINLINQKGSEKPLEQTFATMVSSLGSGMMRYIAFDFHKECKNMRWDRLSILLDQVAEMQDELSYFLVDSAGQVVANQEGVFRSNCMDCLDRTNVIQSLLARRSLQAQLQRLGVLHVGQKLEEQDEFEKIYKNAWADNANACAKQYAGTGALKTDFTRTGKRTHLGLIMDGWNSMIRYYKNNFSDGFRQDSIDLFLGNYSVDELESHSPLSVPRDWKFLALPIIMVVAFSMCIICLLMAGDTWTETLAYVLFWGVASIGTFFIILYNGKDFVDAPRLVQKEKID
Chain of UniProt Q96EV2 (Q96EV2 whole entry, looked up): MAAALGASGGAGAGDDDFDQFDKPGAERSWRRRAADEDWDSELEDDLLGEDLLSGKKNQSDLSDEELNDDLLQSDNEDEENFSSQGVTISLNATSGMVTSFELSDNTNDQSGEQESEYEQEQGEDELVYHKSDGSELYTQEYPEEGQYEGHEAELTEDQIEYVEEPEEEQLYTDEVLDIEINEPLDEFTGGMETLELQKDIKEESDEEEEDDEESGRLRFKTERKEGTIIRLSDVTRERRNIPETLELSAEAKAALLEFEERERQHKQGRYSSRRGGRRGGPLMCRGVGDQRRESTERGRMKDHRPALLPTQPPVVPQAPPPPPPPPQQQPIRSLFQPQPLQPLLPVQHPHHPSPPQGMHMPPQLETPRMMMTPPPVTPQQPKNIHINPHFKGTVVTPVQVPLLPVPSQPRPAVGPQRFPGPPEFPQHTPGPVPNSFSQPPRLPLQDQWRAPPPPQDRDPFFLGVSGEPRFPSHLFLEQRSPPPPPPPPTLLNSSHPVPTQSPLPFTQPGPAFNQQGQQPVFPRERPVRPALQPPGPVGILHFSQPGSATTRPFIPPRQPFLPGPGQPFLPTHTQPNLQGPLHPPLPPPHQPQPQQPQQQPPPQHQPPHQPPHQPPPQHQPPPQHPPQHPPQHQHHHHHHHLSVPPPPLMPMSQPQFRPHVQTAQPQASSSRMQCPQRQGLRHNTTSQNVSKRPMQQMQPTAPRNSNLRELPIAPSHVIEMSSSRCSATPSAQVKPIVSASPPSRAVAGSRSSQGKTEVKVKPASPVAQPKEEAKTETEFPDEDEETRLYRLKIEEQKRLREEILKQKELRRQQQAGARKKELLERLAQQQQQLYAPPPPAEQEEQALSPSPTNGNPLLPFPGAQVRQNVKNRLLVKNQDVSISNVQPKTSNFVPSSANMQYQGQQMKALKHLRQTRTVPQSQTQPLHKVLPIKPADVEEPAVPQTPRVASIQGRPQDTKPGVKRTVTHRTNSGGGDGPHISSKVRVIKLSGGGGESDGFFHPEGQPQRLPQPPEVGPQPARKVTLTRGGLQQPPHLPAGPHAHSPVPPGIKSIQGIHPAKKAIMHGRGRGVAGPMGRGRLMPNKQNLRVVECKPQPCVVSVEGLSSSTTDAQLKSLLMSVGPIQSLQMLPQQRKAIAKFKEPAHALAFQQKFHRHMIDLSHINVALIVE
Chain of UniProt Q5JTH9 (Q5JTH9 whole entry, looked up): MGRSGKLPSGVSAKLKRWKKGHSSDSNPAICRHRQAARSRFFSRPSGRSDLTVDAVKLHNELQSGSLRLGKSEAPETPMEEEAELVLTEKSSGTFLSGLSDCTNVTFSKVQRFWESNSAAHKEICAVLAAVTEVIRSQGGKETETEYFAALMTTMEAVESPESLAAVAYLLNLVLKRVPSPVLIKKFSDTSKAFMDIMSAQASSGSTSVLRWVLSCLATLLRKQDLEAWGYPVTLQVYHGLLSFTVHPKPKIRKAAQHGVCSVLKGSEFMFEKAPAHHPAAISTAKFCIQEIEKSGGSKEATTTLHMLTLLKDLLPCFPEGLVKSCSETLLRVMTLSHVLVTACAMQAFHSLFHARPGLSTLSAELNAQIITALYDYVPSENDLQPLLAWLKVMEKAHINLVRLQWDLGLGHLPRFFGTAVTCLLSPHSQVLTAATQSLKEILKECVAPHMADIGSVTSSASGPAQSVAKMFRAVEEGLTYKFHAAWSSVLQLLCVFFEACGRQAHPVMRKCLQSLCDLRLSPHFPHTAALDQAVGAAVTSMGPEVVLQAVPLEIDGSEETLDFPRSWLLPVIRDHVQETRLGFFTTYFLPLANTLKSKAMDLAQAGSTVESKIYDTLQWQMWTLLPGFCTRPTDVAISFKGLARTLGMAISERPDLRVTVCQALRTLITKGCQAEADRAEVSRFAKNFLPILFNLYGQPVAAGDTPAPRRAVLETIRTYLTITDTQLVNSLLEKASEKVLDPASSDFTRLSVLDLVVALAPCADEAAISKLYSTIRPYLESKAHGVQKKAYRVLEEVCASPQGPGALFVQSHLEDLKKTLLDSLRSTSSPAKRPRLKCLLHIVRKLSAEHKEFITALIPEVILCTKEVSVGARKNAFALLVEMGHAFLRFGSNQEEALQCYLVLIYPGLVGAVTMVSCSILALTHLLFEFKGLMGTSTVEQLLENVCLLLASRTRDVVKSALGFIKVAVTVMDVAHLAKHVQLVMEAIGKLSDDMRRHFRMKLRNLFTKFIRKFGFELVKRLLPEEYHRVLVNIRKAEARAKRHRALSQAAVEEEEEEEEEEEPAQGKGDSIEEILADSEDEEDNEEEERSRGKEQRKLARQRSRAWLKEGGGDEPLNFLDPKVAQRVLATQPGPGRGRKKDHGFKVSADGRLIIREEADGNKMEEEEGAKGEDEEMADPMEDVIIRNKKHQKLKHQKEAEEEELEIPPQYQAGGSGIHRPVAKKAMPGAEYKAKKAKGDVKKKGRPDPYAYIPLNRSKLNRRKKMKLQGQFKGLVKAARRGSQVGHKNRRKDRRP

Target	log2 fold change [1]	log2 fold change [2]	log2 fold change [3]	log2 fold change [4]	log2 fold change [5]	log2 fold change [6]	log2 fold change [7]	log2 fold change [8]	log2 fold change [9]	log2 fold change [10]
SCPEP1 (UniProt Q9HB40)	-0.002	0.017	0.064	0.015	-0.024	0.058	-0.013	0.017	-0.012	0.079
RRP12 (UniProt Q5JTH9)	0.074	-0.3	-0.172	0.028	-0.04	0.038	0.166	0.205	0.079	0.054
SACM1L (UniProt Q9NTJ5)	0.005	0.1	0.109	-0.061	0.039	-0.007	0.077	0.009	0.001	0.068
SCAF8 isoform 2 (UniProt Q9UPN6)	0.203	0.051	0.048	0.034	0.124	-0.028	0.298	0.069	-0.031	-0.036
RRP36 (UniProt Q96EU6)	-0.192	-0.147	-0.586	-0.005	-0.133	-0.06	0.019	0.012	0.045	-0.146
ROR2 (UniProt Q01974)	-0.045	0.058	0.01	0.023	0.02	0.011	0.076	-0.024	-0.041	-0.001
RBBP6 (UniProt Q7Z6E9)	-0.01	0.005	0.014	-0.034	-0.037	0	0.025	-0.005	-0.067	0.003
SAFB2 (UniProt Q14151)	0.015	-0.135	-0.294	0.071	-0.148	0.049	0.014	-0.015	-0.037	-0.041
RPS9 (UniProt P46781)	-0.099	-0.05	-0.384	0.024	-0.069	-0.011	0.047	0.002	0.102	-0.172
RBM33 (UniProt Q96EV2)	0.017	0.04	-0.022	-0.011	0	0.01	0.001	-0.114	0.034	0.038
SERINC1 (UniProt Q9NRX5)	-0.034	-0.023	-0.006	0.096	-0.026	0.085	0.018	0.149	0.115	-0.031
RMC1 (UniProt Q96DM3)	0.028	0.124	0.048	0.04	0.027	-0.038	0.011	-0.055	0.048	-0.038
RCOR1 (UniProt Q9UKL0)	0.033	0.069	-0.043	-0.056	0.134	-0.013	0.076	-0.011	-0.006	-0.043
SKP1 (UniProt P63208)	-0.003	-0.036	0.05	-0.011	-0.048	0.045	0.047	0.009	-0.006	0.03
RAVER1 (UniProt E9PAU2)	0.218	0.403	0.042	0.009	0.002	-0.06	0.257	-0.084	-0.05	-0.011
RPS25 (UniProt P62851)	-0.083	-0.071	-0.276	0.077	-0.075	-0.091	-0.067	0.033	0.061	-0.141
RPRD1B (UniProt Q9NQG5)	-0.065	0.086	0.036	0.028	0.063	0.052	0.042	-0.005	0.009	-0.046
RHOXF2 (UniProt Q9BQY4)	-0.067	-0.137	-0.002	0.003	-0.06	0.054	0.06	-0.026	0.036	0.011
RDH11 (UniProt Q8TC12)	-0.007	-0.03	0.102	0.068	0.084	-0.1	0.029	0.04	-0.044	-0.043
SEH1L isoform 1 (UniProt Q96EE3)	0.018	0.073	0.012	0.043	0.049	0.064	0	-0.06	-0.02	0.035
RPTOR (UniProt Q8N122)	-0.034	0.075	0.036	-0.037	0.039	0.003	-0.038	-0.031	-0.042	-0.027
SLC12A5 (UniProt Q9H2X9)	0.036	0.054	-0.49 (active)	0.034	0.098	-0.021		-0.138	0.038	0.103
RPS20 isoform 2 (UniProt P60866)	-0.129	-0.082	-0.171	0.023	-0.004	-0.068	-0.04	-0.025	0.05	-0.159
RALGPS2 (UniProt Q86X27)	-0.43	-0.07	-0.321	0.037	-0.079	0.111		-0.012	-0.06	0.154
SLC18B1 (UniProt Q6NT16)	-0.011	-0.09	0.067	0.06	0.108	0	0.12	0.002	-0.037	0.081
RPS12 (UniProt P25398)	-0.115	-0.082	-0.072	-0.001	-0.021	-0.002	0.008	-0.02	0.027	-0.05
RSRC2 (UniProt Q7L4I2)	0.023	-0.01	-0.009	-0.012	-0.05	0.018	0.019	-0.032	0	0.012
RPP14 (UniProt O95059)	-0.047	0.09	-0.077	0.059	-0.046	-0.023	0.012	-0.022	-0.017	0.021
SLBP (UniProt Q14493)	0.006	0.03	-0.058	0.019	-0.111	0.035	0.005	0.008	0.008	-0.039
